Records with an inconclusive call do not appear. The source made the active and inactive calls. The calls were made as follows: active = hit-call score of the fitted dose curve at least 0.9, where 1 is the maximum; inconclusive = response in the unintended direction; inactive = score below 0.9.

Read-out in the assay: HMG-CoA synthase (HMGCS2), HMGCS2 (gene 3158)
The assay can be described thus: CLD_HMGCS2_24hr: CellzDirect (CLD) Gene Expression Assay for HMG-CoA synthase (HMGCS2) at 24 hours (AID 2283691). As to the method:
CLD_24hr is a cell-based, multiplexed-readout assay that uses hepatocyte, a human liver primary cell, with measurements taken at 24 hours after chemical dosing in a 96-well plate.CLD_HMGCS2_24hr is one of 16 assay component(s) measured or calculated from the CLD_24hr assay. It is designed to make measurements of mRNA induction, a form of inducible reporter, as detected with chemiluminescence signals by Quantitative Nuclease Protection Assay (qNPA) technology.Data from the assay component CLD_HMGCS2_24hr was analyzed at the endpoint, CLD_HMGCS2_24hr, in the positive analysis fitting direction relative to DMSO as the negative control and baseline of activity. Using a type of inducible reporter, gain-of-signal activity can be used to understand changes in the reporter gene as they relate to the gene HMGCS2. Furthermore, this assay endpoint can be referred to as a primary readout. To generalize the intended target to other relatable targets, this assay endpoint is annotated to the lyase intended target family, where subfamily is HMG-CoA synthase.
Human hepatocyte cultures were treated daily for two consecutive days with fresh dosing solutions containing appropriate concentrations of the 320 ToxCast chemicals (chemical identities were blinded to CellzDirect and other ToxCast collaborators), vehicle control (0.2% DMSO), and positive control inducers as summarized in Table 1. Due to the large number of treatment groups and chemicals examined, the ToxCast chemicals were divided into two groups (spanning two independent cultures of hepatocytes from separate donor preparations (Hu778: ToxCast plates 1 and 2; Hu776: ToxCast plates 3 and 4). Each preparation of human hepatocyte cultures was treated with respective vehicle control, medium only control, set of six positive controls/reference chemicals for the five hepatic receptor pathways, and a subset of eight of the ToxCast chemicals (indoxacarb, pyrithiobac-sodium, norflurazon, cyhalofop-butyl, methomyl, thiram, acetochlor, and propiconazole). These replicate data, coupled with internal replicates designed within the blinded ToxCast chemical library, provided additional data to evaluate interindividual differences between hepatocyte preparations and their potential impact on chemical profiles.Cell morphology and integrity were evaluated using phase-contrast microscopy as an indicator of hepatocyte cell health (Tyson & Green, 1987). Cultures for each treatment group (i.e., media, vehicle [0.2% DMSO], positive control inducers [multiple concentrations], and the ToxCast chemicals [multiple concentrations]) were observed and cell morphology was assessed relative to vehicle control cultures at each harvest time point (0, 6, 24, or 48 h). […] Images were evaluated at the conclusion of the study to assess changes in cell integrity and account for the effects of chemical exposure on uncharacteristic changes in concentration-dependent gene expression profiles. The results from these determinations of apparent cytotoxicity were annotated (yes/no) alongside the corresponding qNPA data for reference.At the conclusion of each treatment period, hepatocyte cultures (96-well) were washed with 1 volume of HBSS, lysed by addition of 25 ul ArrayPlate lysis buffer (HTG, Tucson, AZ), and 70 ul/well of Denaturation Oil, denatured by incubation at 95C for 10 min, and frozen at approximately -70C until analysis by nuclease protection assay (qNPA) (Roberts et al., 2007). For qNPA analysis, cell lysates were thawed at 50C for approximately 30 min, qNPA probes were added, and samples were incubated at 95C for 10 min to begin the detection process by denaturing the target RNA, dissociating the duplexes and secondary structure hybridization. At the conclusion of the hybridization period, S1 nuclease reagent was added to each sample to digest all nonprotected nucleotides at 50C for 60-90 min. […]
On to `O=C(O)CCCOc1ccc(Cl)cc1Cl`, for which the molecule was classed as inactive.
As for `Oc1ccc(Cl)cc1Cc1ccccc1`, the outcome was inactive.
Take `CCS(=O)(=O)c1cccnc1S(=O)(=O)NC(=O)Nc1nc(OC)cc(OC)n1`: the molecule was called inactive.
Same read-out and setting: for `CNC(=O)CSP(=S)(OC)OC` the value was “inactive”; for `OCCOc1ccccc1`, “inactive”.
On to `O=[N+]([O-])/N=C1\NCCN1Cc1ccc(Cl)nc1`, for which the molecule was classed as inactive.
On to `COP(=O)(OC)OC=C(Cl)Cl`, for which the molecule was classed as inactive.
Consider `COC(=O)c1ccccc1S(=O)(=O)NC(=O)Nc1nc(C)nc(OC)n1`, for which the molecule was classed as inactive.
On to `O=C(O)COc1ccc(Cl)cc1Cl`, for which the AC50 was 0.0225 µM (active).
For `O=C(O)C(F)(F)C(F)(F)C(F)(F)C(F)(F)C(F)(F)C(F)(F)C(F)(F)F`, the outcome was inactive.
The same measure, in the same setting: for `N#Cc1c(Cl)c(Cl)c(Cl)c(C#N)c1Cl` the value was “inactive”; for `[2H]C1([2H])[n+]2ccccc2-c2cccc[n+]2C1([2H])[2H]`, “inactive”.
Same read-out and setting: the value for `COc1cc(OC)nc(NC(=O)NS(=O)(=O)c2cc(NC=O)ccc2C(=O)N(C)C)n1` was “inactive”.
Same read-out and setting: for `Oc1cc(Cl)ccc1Oc1ccc(Cl)cc1Cl` the value was “inactive”; for `CNC(=O)Oc1cccc(N=CN(C)C)c1`, “inactive”; for `C#CCN1C(=O)COc2cc(F)c(N3C(=O)C4=C(CCCC4)C3=O)cc21`, “inactive”.

By AC50 is commonly meant the concentration at which the activity in the assay is half-maximal.

The values are drawn from PubChem BioAssay (EPA / NIEHS).
